# Inconclusive results are not listed. Entries that show only a call come without a potency. Activity calls are given as the source filed them. Calls come from the whole dose curve; as a rule, active = well fitted curve in the direction sought with a large enough effect; inconclusive = small, poorly fitted or top-dose-only effect, or another doubt; inactive = no such curve, though single readings can be large; an effect the other way counts as inactive or inconclusive.
# Tests used:
# [1] = Quantitative High-Throughput drug screen in 47 multiple myeloma cell lines against the NCATS MIPE library collection: JIM3_ECACC cell viability assay (AID 1918963; note: nearly all actives have a fitted effect of over 35% in size); details: JIM3 myeloma viability, CellTiter-Glo ATP, 48 h; series mostly up to 45.8 µM
# Method in brief: (§1)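 Approved and investigational drugs from MIPE 4.0 were added by pin tool to 500 cells per well. After 48 hours at 37C, ATP-based CellTiter-Glo luminescence indicated remaining viability.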
# [2] = Quantitative High-Throughput drug screen in 47 multiple myeloma cell lines against the NCATS MIPE library collection: JIM1_ECACC cell viability assay (AID 1918964); details: JIM1 myeloma viability, CellTiter-Glo ATP luminescence, 48 h; series mostly up to 45.8 µM
# Method in brief: (§2)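 We plated 500 myeloma cells per well, pinned in MIPE 4.0 compounds, and incubated for 48 hours at 37C. ATP was then quantified with CellTiter-Glo, with DMSO and media-only wells defining 100% and 0%.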
# [3] = Quantitative High-Throughput drug screen in 47 multiple myeloma cell lines against the NCATS MIPE library collection: INA6_PLB cell viability assay (AID 1918965; note: nearly all actives have a fitted effect of over 55% in size); details: INA6 myeloma viability, CellTiter-Glo ATP luminescence, 48 h; series mostly up to 45.8 µM
# Method in brief: (§3)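 Inhibition of cell viability is measured here. Each line was plated at 500 cells per well, treated with MIPE 4.0 drugs, kept 48 hours at 37C, then assayed for ATP content by CellTiter-Glo luminescence.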
# [4] = Quantitative High-Throughput drug screen in 47 multiple myeloma cell lines against the NCATS MIPE library collection: JJN3_DSMZ cell viability assay (AID 1918966; note: nearly all actives have a fitted effect of over 50% in size); details: JJN3 myeloma cells viability, CellTiter-Glo ATP, 48 h; series mostly up to 45.8 µM
# Method in brief: as §2
# [5] = Quantitative High-Throughput drug screen in 47 multiple myeloma cell lines against the NCATS MIPE library collection: H1112_PLB cell viability assay (AID 1918967; note: nearly all actives have a fitted effect of over 30% in size); details: H1112 myeloma cells viability, ATP luminescence, 48 h; series mostly up to 45.8 µM
# Method in brief: as §2
# [6] = Quantitative High-Throughput drug screen in 47 multiple myeloma cell lines against the NCATS MIPE library collection: Karpas25_ECACC cell viability assay (AID 1918968; note: nearly all actives have a fitted effect of over 35% in size); details: Karpas25 myeloma viability, CellTiter-Glo ATP, 48 h; series mostly up to 45.8 µM
# Method in brief: as §2
# [7] = Quantitative High-Throughput drug screen in 47 multiple myeloma cell lines against the NCATS MIPE library collection: KMS27_JCRB cell viability assay (AID 1918970); details: KMS27 myeloma cells, CellTiter-Glo ATP viability, 48 h; viability (% of DMSO): at 45.8 µM (top of the series); note: nearly all actives have a fitted effect of over 30% in size
# Method in brief: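 CellTiter-Glo luminescence after 48 h drug exposure at 37 °C; 500 cells/well, 1536-well format, pin-tool compound addition; DMSO = 100%, media-only = 0% viability.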
# [8] = Quantitative High-Throughput drug screen in 47 multiple myeloma cell lines against the NCATS MIPE library collection: KMS12BM_JCRB cell viability assay (AID 1918971); details: KMS12BM myeloma viability, CellTiter-Glo ATP, 48 h; series mostly up to 45.8 µM; note: nearly all actives have a fitted effect of over 35% in size
# Method in brief: (§4)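 CellTiter-Glo luminescence (ATP) after 48 h compound exposure, 37C/5% CO2; 500 cells/well; MIPE 4.0 approved/investigational drugs pinned in; DMSO = 100%, media only = 0% viability.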
# [9] = Quantitative High-Throughput drug screen in 47 multiple myeloma cell lines against the NCATS MIPE library collection: KMS12PE_JCRB cell viability assay (AID 1918972); details: KMS12PE myeloma viability, CellTiter-Glo ATP, 48 h; series mostly up to 45.8 µM; note: nearly all actives have a fitted effect of over 30% in size
# Method in brief: as §3
# [10] = Quantitative High-Throughput drug screen in 47 multiple myeloma cell lines against the NCATS MIPE library collection: KMS20_JCRB cell viability assay (AID 1918973); details: CellTiter-Glo ATP, 48 h; series mostly up to 45.8 µM; note: nearly all actives have a fitted effect of over 45% in size
# Method in brief: as §2
# [11] = Quantitative High-Throughput drug screen in 47 multiple myeloma cell lines against the NCATS MIPE library collection: KMS26_JCRB cell viability assay (AID 1918975); details: KMS26 myeloma cells viability, CellTiter-Glo ATP, 48 h; series mostly up to 45.8 µM; note: nearly all actives have a fitted effect of over 45% in size
# Method in brief: as §4
# [12] = Quantitative High-Throughput drug screen in 47 multiple myeloma cell lines against the NCATS MIPE library collection: MMM1_PLB cell viability assay (AID 1918976); details: MMM1 myeloma cells viability, CellTiter-Glo, 48 h; series mostly up to 45.8 µM; note: nearly all actives have a fitted effect of over 35% in size
# Method in brief: (§5)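 ATP-based luminescence (CellTiter-Glo, 5 min RT incubation) quantified surviving cells following two days' treatment with MIPE 4.0 agents at 37 °C, 5% CO2.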
# [13] = Quantitative High-Throughput drug screen in 47 multiple myeloma cell lines against the NCATS MIPE library collection: NCIH929_DSMZ cell viability assay (AID 1918978); details: NCI-H929 myeloma viability, CellTiter-Glo ATP, 48 h; series mostly up to 45.8 µM; note: nearly all actives have a fitted effect of over 35% in size
# Method in brief: as §5
# [14] = Quantitative High-Throughput drug screen in 47 multiple myeloma cell lines against the NCATS MIPE library collection: OCIMY1_PLB cell viability assay (AID 1918979); details: OCI-MY1 myeloma viability, CellTiter-Glo ATP, 48 h; series mostly up to 45.8 µM; note: nearly all actives have a fitted effect of over 35% in size
# Method in brief: as §5
# [15] = Quantitative High-Throughput drug screen in 47 multiple myeloma cell lines against the NCATS MIPE library collection: MM1S_ATCC cell viability assay (AID 1918980); details: MM1S myeloma viability, CellTiter-Glo ATP luminescence, 48 h; series mostly up to 45.8 µM; note: nearly all actives have a fitted effect of over 45% in size
# Method in brief: as §5
# [16] = Quantitative High-Throughput drug screen in 47 multiple myeloma cell lines against the NCATS MIPE library collection: MM1R_ATCC cell viability assay (AID 1918981); details: MM1R multiple myeloma cells, CellTiter-Glo viability, 48 h; series mostly up to 45.8 µM; note: nearly all actives have a fitted effect of over 35% in size
# Method in brief: as §5
# [17] = Quantitative High-Throughput drug screen in 47 multiple myeloma cell lines against the NCATS MIPE library collection: LP1_DSMZ cell viability assay (AID 1918982); details: LP1 myeloma viability, CellTiter-Glo ATP luminescence, 48 h; series mostly up to 45.8 µM; note: nearly all actives have a fitted effect of over 35% in size
# Method in brief: as §5
# [18] = Quantitative High-Throughput drug screen in 47 multiple myeloma cell lines against the NCATS MIPE library collection: KHM11_PLB cell viability assay (AID 1918962); details: KHM11 myeloma cell viability, CellTiter-Glo ATP luminescence, 48 h; series mostly up to 45.8 µM; note: nearly all actives have a fitted effect of over 35% in size
# Method in brief: as §1
# [19] = Quantitative High-Throughput drug screen in 47 multiple myeloma cell lines against the NCATS MIPE library collection: MOLP8_DSMZ cell viability assay (AID 1918977); details: MOLP8 myeloma viability, CellTiter-Glo ATP luminescence, 48 h; series mostly up to 45.8 µM; note: nearly all actives have a fitted effect of over 45% in size
# Method in brief: as §5
# [20] = Quantitative High-Throughput drug screen in 47 multiple myeloma cell lines against the NCATS MIPE library collection: KMS21BM_JCRB cell viability assay (AID 1918974); details: ATP luminescence, 48 h; viability: at 45.8 µM (top of the series)
# Method in brief: as §2
# Potency is the fitted concentration of half-maximal effect.
Compound,Potency [1],Potency [2],Potency [3],Potency [4],Potency [5],Potency [6],Potency [7],Potency [8],Potency [9],Potency [10],Potency [11],Potency [12],Potency [13],Potency [14],Potency [15],Potency [16],Potency [17],Potency [18],Potency [19],Potency [20]
Cn1cc(CNCC2CCN(c3ncc(C(=O)NO)cn3)CC2)c2ccccc21,132 nM (active),74.3 nM (active),1 nM (active),29.6 nM (active),33.2 nM (active),0.0118 µM (active),0.0166 µM (active),23.5 nM (active),0.0372 µM (active),29.6 nM (active),16.6 nM (active),41.8 nM (active),20.9 nM (active),105 nM (active),16.6 nM (active),0.0148 µM (active),41.8 nM (active),–,–,–
C[C@H]1C[C@H]2[C@@H]3CCC4=CC(=O)C=C[C@]4(C)[C@@H]3C(=O)C[C@]2(C)[C@@]1(O)C(=O)CO,inactive,–,–,inactive,inactive,inactive,inactive,inactive,inactive,–,–,–,inactive,–,inactive,inactive,inactive,inactive,inactive,–
CC(=O)O[C@]1(C(C)=O)CC[C@H]2[C@@H]3C=C(C)C4=CC(=O)CC[C@]4(C)[C@@H]3CC[C@@]21C,–,10500 nM (active),–,–,–,8.33 µM (active),9.35 µM (active),9350 nM (active),11.8 µM (active),–,inactive,18700 nM (active),7430 nM (active),inactive,2350 nM (active),11.8 µM (active),–,inactive,–,–
O=C(O)CCCCC(CCSCc1ccccc1)SCc1ccccc1 (configuration not stated),inactive,–,–,–,–,–,13.2 µM (active),inactive,16.6 µM (active),–,inactive,–,inactive,inactive,–,inactive,–,inactive,inactive,–
C=CC(=O)Nc1cccc(Nc2nc(NC3CCC(N(C)C)CC3)nc3c2ncn3C(C)C)c1 (configuration not stated),332 nM (active),1 nM (active),296 nM (active),10.5 nM (active),41.8 nM (active),0.0296 µM (active),0.0105 µM (active),469 nM (active),0.0118 µM (active),93.5 nM (active),235 nM (active),1050 nM (active),37.2 nM (active),4690 nM (active),41.8 nM (active),–,372 nM (active),–,166 nM (active),16.6 nM (active)
C[C@H](CCC(=O)O)[C@H]1CCC2C3C[C@H](O)[C@@H]4C[C@H](O)CC[C@]4(C)C3CC[C@@]21C (some centres not stated),–,inactive,inactive,–,inactive,–,–,–,inactive,inactive,inactive,833 nM (active),inactive,inactive,inactive,inactive,inactive,inactive,–,–
CN(C)CC(=O)N1CCC(c2ccc(NC(=O)c3ncc(C#N)[nH]3)c(C3=CCCCC3)c2)CC1,–,5260 nM (active),14800 nM (active),–,18700 nM (active),23.5 µM (active),–,inactive,5.26 µM (active),13200 nM (active),–,–,16600 nM (active),–,2350 nM (active),8.33 µM (active),inactive,20.9 µM (active),–,–
CCC[C@H]1C[C@H](C(=O)N[C@@H]([C@@H]2O[C@@H](SC)[C@@H](O)[C@@H](O)[C@@H]2O)[C@H](C)Cl)N(C)C1,inactive,–,–,–,inactive,inactive,inactive,–,inactive,inactive,–,–,–,inactive,inactive,inactive,inactive,inactive,inactive,–
CC[C@H](CC[C@@H](C)[C@H]1CC[C@H]2[C@@H]3CC=C4C[C@@H](O)CC[C@]4(C)[C@@H]3CC[C@]12C)C(C)C,inactive,–,–,inactive,inactive,inactive,–,inactive,–,–,inactive,–,inactive,inactive,–,inactive,inactive,inactive,inactive,–
C#CCC(Cc1cnc2nc(N)nc(N)c2n1)c1ccc(C(=O)N[C@@H](CCC(=O)O)C(=O)O)cc1 (some centres not stated),46.9 nM (active),inactive,93.5 nM (active),66.2 nM (active),132 nM (active),11.8 µM (active),inactive,inactive,inactive,inactive,105 nM (active),inactive,118 nM (active),inactive,18.7 nM (active),–,41.8 nM (active),–,–,–
O=C(O)[C@H](CC(=O)N1C[C@@H]2CCCC[C@H]2C1)Cc1ccccc1,inactive,–,–,inactive,inactive,–,–,–,–,inactive,inactive,–,–,–,–,–,inactive,inactive,–,–
